Results reported in PubChem BioAssay AID1159580 (chemical genetic matrix, 2015).
Screen size: about 5,500 compounds; about 2,000 (36%) were called active. Not shown: some 18% with an inconclusive outcome. Rule as the data show it: active = normalized growth mostly below about 0.91 (no sharp cut-off); inconclusive = no clear call, values can overlap the other calls; inactive = mostly above about 0.92. The list shows a part of the results.

Test: chemical genetic growth profiling, strain panel (AID 1159580);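 also: tested at 20 µM; growth read once vehicle control cultures reached saturation at 30 °C; 1 = growth at the plate median or of vehicle wells; lower values mean less growth of the strain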
Conditions: growth OD

Measured: normalized growth

CCC[C@@H]1C[C@@H](C(=O)N[C@H]([C@H]2O[C@H](SC)[C@H](O)[C@@H](O)[C@H]2O)[C@H](C)O)N(C)C1
inactive: S. cerevisiae deletion strains, locus YJR066W, strain TOR1, stronger effect = lower value 0.967 | S. cerevisiae deletion strains, locus YJR075W, strain HOC1, stronger effect = lower value 0.993 | S. cerevisiae deletion strains, locus YKL009W, strain mrt4, stronger effect = lower value 0.974 | S. cerevisiae deletion strains, locus YKL068W, stronger effect = lower value 0.991 | S. cerevisiae deletion strains, locus YKL085W, strain MDH1 (second series), stronger effect = lower value 0.984 | S. cerevisiae deletion strains, locus YKL085W, strain MDH1, stronger effect = lower value 0.984 | S. cerevisiae deletion strains, locus YKL160W, strain elf1, stronger effect = lower value 0.964 | S. cerevisiae deletion strains, locus YKL190W, strain CNB1, stronger effect = lower value 1.01 | S. cerevisiae deletion strains, locus YKR001C, strain vps1, stronger effect = lower value 0.996 | S. cerevisiae deletion strains, locus YKR026C, strain gcn3, stronger effect = lower value 0.979 | S. cerevisiae deletion strains, locus YKR091W, strain srl3, stronger effect = lower value 0.987 | S. cerevisiae deletion strains, locus YLL001W, strain dnm1, stronger effect = lower value 0.951 | S. cerevisiae deletion strains, locus YLL026W, stronger effect = lower value 0.962 | S. cerevisiae deletion strains, locus YLL041C, strain sdh2, stronger effect = lower value 0.982 | S. cerevisiae deletion strains, locus YLR027C, strain aat2, stronger effect = lower value 0.97 | S. cerevisiae deletion strains, locus YLR039C, strain RIC1, stronger effect = lower value 0.973 | S. cerevisiae deletion strains, locus YLR058C, strain SHM2, stronger effect = lower value 0.977 | S. cerevisiae deletion strains, locus YLR102C, strain apc9, stronger effect = lower value 0.992 | S. cerevisiae deletion strains, locus YLR113W, strain HOG1, stronger effect = lower value 1.03 | S. cerevisiae deletion strains, locus YLR221C, strain rsa3, stronger effect = lower value 1.03 | S. cerevisiae deletion strains, locus YLR258W, strain gsy2, stronger effect = lower value 1 | S. cerevisiae deletion strains, locus YLR262C, strain YPT6 (second series), stronger effect = lower value 0.965 | S. cerevisiae deletion strains, locus YLR262C, strain YPT6, stronger effect = lower value 1.02 | S. cerevisiae deletion strains, locus YLR268W, strain sec22, stronger effect = lower value 1.01 | S. cerevisiae deletion strains, locus YLR320W, strain mms22, stronger effect = lower value 1.02 | S. cerevisiae deletion strains, locus YLR330W, strain CHS5, stronger effect = lower value 0.986 | S. cerevisiae deletion strains, locus YLR342W, strain FKS1 (second series), stronger effect = lower value 1 | S. cerevisiae deletion strains, locus YLR342W, strain FKS1, stronger effect = lower value 0.966 | S. cerevisiae deletion strains, locus YLR357W, strain rsc2, stronger effect = lower value 1 | S. cerevisiae deletion strains, locus YLR370C, strain arc18, stronger effect = lower value 0.972 | S. cerevisiae deletion strains, locus YLR371W, strain rom2, stronger effect = lower value 0.992 | S. cerevisiae deletion strains, locus YLR384C, strain iki3, stronger effect = lower value 0.97 | S. cerevisiae deletion strains, locus YLR418C, strain cdc73, stronger effect = lower value 0.975 | S. cerevisiae deletion strains, locus YML016C, strain PPZ1, stronger effect = lower value 0.989 | S. cerevisiae deletion strains, locus YML032C, strain rad52, stronger effect = lower value 1 | S. cerevisiae deletion strains, locus YML120C, strain ndi1, stronger effect = lower value 0.95 | S. cerevisiae deletion strains, locus YML124C, strain tub3, stronger effect = lower value 0.998 | S. cerevisiae deletion strains, locus YMR058W, strain fet3, stronger effect = lower value 0.975 | S. cerevisiae deletion strains, locus YMR078C, strain ctf18, stronger effect = lower value 0.986 | S. cerevisiae deletion strains, locus YMR125W, strain sto1, stronger effect = lower value 0.992 | S. cerevisiae deletion strains, locus YMR129W, stronger effect = lower value 0.991 | S. cerevisiae deletion strains, locus YMR205C, strain PFK2, stronger effect = lower value 0.99 | S. cerevisiae deletion strains, locus YMR223W, strain ubp8, stronger effect = lower value 0.962 | S. cerevisiae deletion strains, locus YMR231W, strain pep5, stronger effect = lower value 0.996 | S. cerevisiae deletion strains, locus YMR263W, strain SAP30, stronger effect = lower value 0.996 | S. cerevisiae deletion strains, locus YMR307W, strain GAS1, stronger effect = lower value 1 | S. cerevisiae deletion strains, locus YNL067W, strain RPL9B, stronger effect = lower value 1.01 | S. cerevisiae deletion strains, locus YNL071W, strain lat1, stronger effect = lower value 0.986 | S. cerevisiae deletion strains, locus YNL183C, strain NPR1, stronger effect = lower value 0.968 | S. cerevisiae deletion strains, locus YNL209W, strain ssb2, stronger effect = lower value 0.993 | S. cerevisiae deletion strains, locus YNL233W, strain BNI4, stronger effect = lower value 0.984 | S. cerevisiae deletion strains, locus YNL248C, strain rpa49, stronger effect = lower value 1.02 | S. cerevisiae deletion strains, locus YNL250W, strain rad50, stronger effect = lower value 0.979 | S. cerevisiae deletion strains, locus YNL271C, strain bni1, stronger effect = lower value 0.985 | S. cerevisiae deletion strains, locus YNL298W, strain CLA4, stronger effect = lower value 0.989 | S. cerevisiae deletion strains, locus YNL307C, strain MCK1, stronger effect = lower value 0.993 | S. cerevisiae deletion strains, locus YNL322C, strain KRE1 (second series), stronger effect = lower value 0.987 | S. cerevisiae deletion strains, locus YNL322C, strain KRE1, stronger effect = lower value 0.993 | S. cerevisiae deletion strains, locus YNR049C, strain mso1, stronger effect = lower value 0.977 | S. cerevisiae deletion strains, locus YNR052C, strain pop2, stronger effect = lower value 0.987 | S. cerevisiae deletion strains, locus YOL012C, strain htz1 0.745 | S. cerevisiae deletion strains, locus YOL147C, strain pex11, stronger effect = lower value 0.985 | S. cerevisiae deletion strains, locus YOR001W, strain rrp6, stronger effect = lower value 0.947 | S. cerevisiae deletion strains, locus YOR061W, strain CKA2, stronger effect = lower value 0.998 | S. cerevisiae deletion strains, locus YOR069W, strain VPS5, stronger effect = lower value 0.99 | S. cerevisiae deletion strains, locus YOR070C, strain gyp1, stronger effect = lower value 0.993 | S. cerevisiae deletion strains, locus YOR080W, strain dia2, stronger effect = lower value 0.971 | S. cerevisiae deletion strains, locus YOR083W, strain WHI5, stronger effect = lower value 0.966 | S. cerevisiae deletion strains, locus YOR106W, strain vam3, stronger effect = lower value 0.951 | S. cerevisiae deletion strains, locus YOR136W, strain idh2, stronger effect = lower value 0.984 | S. cerevisiae deletion strains, locus YOR144C, strain elg1, stronger effect = lower value 0.985 | S. cerevisiae deletion strains, locus YOR184W, strain ser1, stronger effect = lower value 0.978 | S. cerevisiae deletion strains, locus YOR231W, strain MKK1, stronger effect = lower value 1.04 | S. cerevisiae deletion strains, locus YOR265W, strain rbl2, stronger effect = lower value 0.983 | S. cerevisiae deletion strains, locus YOR270C, strain vph1, stronger effect = lower value 0.948 | S. cerevisiae deletion strains, locus YOR290C, strain snf2, stronger effect = lower value 1 | S. cerevisiae deletion strains, locus YOR316C, strain cot1, stronger effect = lower value 0.992 | S. cerevisiae deletion strains, locus YPL051W, strain arl3, stronger effect = lower value 1 | S. cerevisiae deletion strains, locus YPL078C, strain atp4, stronger effect = lower value 0.928 | S. cerevisiae deletion strains, locus YPL106C, strain sse1, stronger effect = lower value 0.94 | S. cerevisiae deletion strains, locus YPL240C, strain hsp82, stronger effect = lower value 0.981 | S. cerevisiae deletion strains, locus YPL241C, strain CIN2, stronger effect = lower value 0.998 | S. cerevisiae deletion strains, locus YPL256C, strain CLN2, stronger effect = lower value 1.03 | S. cerevisiae deletion strains, locus YPR119W, strain clb2, stronger effect = lower value 0.997 | S. cerevisiae deletion strains, locus YPR141C, strain kar3, stronger effect = lower value 0.985 | S. cerevisiae deletion strains, locus YPR163C, strain tif3, stronger effect = lower value 0.987 | S. cerevisiae deletion strains, locus YPR167C, strain met16, stronger effect = lower value 0.993 | S. cerevisiae deletion strains, strain wtn01, stronger effect = lower value 0.98 | S. cerevisiae strains, strain wild type, stronger effect = lower value 1.01
